Experimental data reported in PubChem BioAssay (Tox21).
Inconclusive results are not listed. Active and inactive are the calls of the source. Unless noted, calls come from the whole dose curve; as a rule, active = well fitted curve in the direction sought with a large enough effect in the repeat runs; inconclusive = weak or mixed curves; inactive = no such curve, though single readings can be large; an effect the other way counts as inactive or inconclusive.

What was measured:
[1] = qHTS assay to identify aromatase inhibitors - cell viability counter screen (AID 743084);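 note: cells stimulated with testosterone during compound exposure; nearly all actives have a fitted effect of over 55% in size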; note: potency is the fitted concentration of half-maximal effect
[2] = target: Aryl hydrocarbon receptor (Homo sapiens) (UniProt P35869); experiment: qHTS assay to identify small molecule that activate the aryl hydrocarbon receptor (AhR) signaling pathway (AID 743085);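 note: HG2L7.5c1 human HepG2 liver cells with stably integrated DRE-driven firefly reporter; series mostly up to about 70 µM; nearly all actives have a fitted effect of over 15% in size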
Chain of Aryl hydrocarbon receptor (Homo sapiens) (P35869 whole entry, looked up): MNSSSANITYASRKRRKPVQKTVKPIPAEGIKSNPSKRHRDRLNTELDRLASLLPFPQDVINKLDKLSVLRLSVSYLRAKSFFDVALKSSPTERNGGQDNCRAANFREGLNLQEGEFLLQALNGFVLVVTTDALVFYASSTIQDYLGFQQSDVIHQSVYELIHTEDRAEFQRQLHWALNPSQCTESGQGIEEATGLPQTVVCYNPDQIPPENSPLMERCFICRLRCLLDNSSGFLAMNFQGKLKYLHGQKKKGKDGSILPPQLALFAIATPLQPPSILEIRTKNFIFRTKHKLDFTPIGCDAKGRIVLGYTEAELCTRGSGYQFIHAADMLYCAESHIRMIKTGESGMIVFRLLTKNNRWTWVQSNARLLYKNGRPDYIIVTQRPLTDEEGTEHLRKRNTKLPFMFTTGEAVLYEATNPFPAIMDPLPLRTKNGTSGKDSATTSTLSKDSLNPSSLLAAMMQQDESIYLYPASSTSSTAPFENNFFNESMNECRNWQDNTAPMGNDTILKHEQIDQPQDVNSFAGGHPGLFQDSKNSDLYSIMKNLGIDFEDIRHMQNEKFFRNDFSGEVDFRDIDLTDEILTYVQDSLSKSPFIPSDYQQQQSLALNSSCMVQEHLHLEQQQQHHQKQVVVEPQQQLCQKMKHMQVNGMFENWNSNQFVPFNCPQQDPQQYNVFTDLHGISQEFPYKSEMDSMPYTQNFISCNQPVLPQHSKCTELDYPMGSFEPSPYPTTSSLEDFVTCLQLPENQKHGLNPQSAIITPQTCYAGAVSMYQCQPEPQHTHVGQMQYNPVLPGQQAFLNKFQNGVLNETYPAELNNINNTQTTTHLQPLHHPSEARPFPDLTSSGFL
How it was run: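 Luminescence (ONE-Glo) from a dioxin-responsive-element luciferase reporter in HG2L7.5c1 HepG2 cells after 24 hr compound exposure at 37C; viability measured by CellTiter-Fluor fluorescence beforehand.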

[3] = target: Peroxisome proliferator-activated receptor gamma (Homo sapiens) (UniProt P37231); experiment: qHTS assay to identify small molecule agonists of the peroxisome proliferator-activated receptor gamma (PPARg) signaling pathway (AID 743094; active = well fitted activation curve with a large enough effect in the signal ratio in the repeat runs, not every such curve was filed as active; the % refers to the signal ratio; note: potency is the fitted concentration of half-maximal effect)
Chain of Peroxisome proliferator-activated receptor gamma (Homo sapiens) (P37231 whole entry, looked up): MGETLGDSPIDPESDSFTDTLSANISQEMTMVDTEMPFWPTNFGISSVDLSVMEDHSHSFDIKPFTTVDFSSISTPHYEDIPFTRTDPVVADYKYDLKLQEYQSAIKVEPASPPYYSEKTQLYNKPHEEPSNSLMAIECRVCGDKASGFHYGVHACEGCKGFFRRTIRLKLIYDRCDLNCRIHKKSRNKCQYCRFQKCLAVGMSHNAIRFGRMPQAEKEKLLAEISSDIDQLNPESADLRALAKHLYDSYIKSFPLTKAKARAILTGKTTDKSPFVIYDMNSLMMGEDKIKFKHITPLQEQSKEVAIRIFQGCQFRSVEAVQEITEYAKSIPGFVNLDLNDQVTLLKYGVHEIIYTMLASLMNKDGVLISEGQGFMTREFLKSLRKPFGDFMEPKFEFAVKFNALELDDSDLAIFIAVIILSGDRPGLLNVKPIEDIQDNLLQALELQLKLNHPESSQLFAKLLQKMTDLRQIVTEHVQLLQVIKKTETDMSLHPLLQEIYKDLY
How it was run: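 Cell-based bla reporter, HEK293H background, PPARg-driven UAS. Pre-incubation 5 h, 37C, 5% CO2. Compound 17 h, 37C. Substrate 1 h RT; fluorescence.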

[4] = qHTS assay to identify small molecule antagonists of the peroxisome proliferator-activated receptor gamma (PPARg) signaling pathway - cell viability counter screen (AID 743194); note: nearly all actives have a fitted effect of over 55% in size
How it was run: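 PPARg-UAS-bla HEK293H cells were plated, rested 5 h at 37 C, then treated with compounds plus rosiglitazone (50 nM final) for 17 h at 37 C; viability was then read by CellTiter-Glo luminescence after 30 min at room temperature.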

[5] = qHTS assay for small molecule agonists of the antioxidant response element (ARE) signaling pathway - cell viability counter screen (AID 743203; calls by dose curve; note: nearly all actives have a fitted effect of over 55% in size; note: potency is the fitted concentration of half-maximal effect)
How it was run: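 Measured in the same wells as the beta-lactamase ARE reporter, this read-out is CellTiter-Glo luminescence from HepG2 ARE-bla cells given compounds for 16 hrs.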

[6] = qHTS assay for small molecule activators of the heat shock response signaling pathway - cell viability counter screen (AID 743209); note: nearly all actives have a fitted effect of over 50% in size
How it was run: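 Same-well multiplex: after 2.5 h room-temperature incubation with LiveBLAzer B/G substrate and fluorescence reading, CellTiter-Glo reagent was added to HSE-bla HeLa cells that had received compound for 5 h at 37 C; luminescence read after 30 min.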

[7] = qHTS assay to identify small molecule that activate the aryl hydrocarbon receptor (AhR) signaling pathway - cell viability counter screen (AID 743086);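 note: HepG2 liver cells carrying the AhR DRE luciferase reporter; series mostly up to about 70 µM; nearly all actives have a fitted effect of over 45% in size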
How it was run: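 HepG2-AhR-luc (HG2L7.5c1) cells, 4000/well, were preincubated 5 h at 37C, exposed to compound in qHTS format for 24 hr at 37C, then given CellTiter-Fluor for 30 min; viability was read as fluorescence in the reporter wells.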

[8] = target: Peroxisome proliferator-activated receptor gamma (Homo sapiens) (UniProt P37231); experiment: qHTS assay to identify small molecule antagonists of the peroxisome proliferator-activated receptor gamma (PPARg) signaling pathway (AID 743191; calls by dose curve; note: series mostly up to about 63 µM; nearly all actives have a fitted effect of over 30% in size)
How it was run: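 GeneBLAzer PPARg UAS-bla HEK293H cells carrying a UAS-driven beta-lactamase reporter were plated at 3000 cells/well, preincubated 5 h at 37C, then given compound for 17 h at 37C; LiveBLAzer B/G FRET substrate was read after 1 h at room temperature.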

[9] = qHTS assay for small molecule agonists of the antioxidant response element (ARE) signaling pathway (AID 743202; active = well fitted activation curve with a large enough effect in the signal ratio in the repeat runs, not every such curve was filed as active; the % refers to the signal ratio; note: potency is the fitted concentration of half-maximal effect)
How it was run: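 Following a 16 h, 37 C exposure of reporter HepG2 cells (ARE-driven beta-lactamase, 2,000 cells/well) to compounds, FRET substrate was applied for 2 h at room temperature and fluorescence intensity recorded.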

[10] = qHTS assay for small molecule activators of the heat shock response signaling pathway (AID 743210; active = well fitted activation curve with a large enough effect in the signal ratio in the repeat runs, with a control signal flat, not every such curve was filed as active; the % refers to the signal ratio; note: series mostly up to about 63 µM)
How it was run: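 Heat shock element–beta-lactamase HeLa reporter cells; qHTS with compounds for 5 h at 37 C; detection by FRET substrate fluorescence after 2.5 h at RT.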

Measured: Potency

O=C(N[C@@H](Cc1ccccc1)[C@@H](O)C(=O)N1C[C@@H](O)[C@@H](O)C1)c1cc2cc(Cl)ccc2[nH]1
inactive: [1] | [2] | [3] | [4] | [5] | [6]

N#Cc1ccc(CC(=O)c2cccc(C(F)(F)F)c2)cc1
not listed: [2]
inactive: all other assays above

Cc1ccc2c(Cl)cc(Cl)c(O)c2n1
active: [1] 23.7 µM | [3] 9.52 µM
not listed: [2]
inactive: all other assays above

C1=COCCC1
not listed: [2]
inactive: all other assays above

Nc1ccc(-c2ccc(F)cc2)cc1
not listed: [2] | [9]
inactive: all other assays above

O=c1[nH]nc(-c2ccc([N+](=O)[O-])o2)o1
active: [1] 30.6 µM
not listed: [7] | [8] | [9]
inactive: all other assays above

CCn1nc(Cc2ccccc2)cc1C1CCN(C[C@H]2C[C@H](N(C)[C@@H](C(=O)O)C(C)C)C[C@@H]2c2cccc(F)c2)CC1
inactive: [1] | [2] | [4] | [5] | [10]

COC(=O)Cc1cccc2ccccc12
inactive: [1] | [2] | [3] | [9] | [6] | [10]

Nc1ccc(F)cc1F
not listed: [2]
inactive: all other assays above

O=C(O)c1ccc2cc(O)ccc2c1
not listed: [2]
inactive: all other assays above

Sc1nc(S)nc(S)n1
inactive: [1] | [2] | [4] | [5] | [6] | [10]

COc1ccc(C(=O)c2ccc(C)cc2)c(O)c1
not listed: [2] | [9]
inactive: all other assays above

CC(=O)OCC(=O)[C@@]1(O)CC[C@H]2[C@@H]3CCC4=CC(=O)C=C[C@]4(C)[C@@]3(F)[C@@H](O)C[C@@]21C
not listed: [2]
inactive: all other assays above

CC(CCl)OC(C)CCl (stereo not drawn)
not listed: [2] | [5]
inactive: all other assays above

CCCCCCCCCCCCSC#N
not listed: [2] | [10]
inactive: all other assays above

OCCOc1cccc(OCCO)c1
not listed: [2] | [10]
inactive: all other assays above

CO[C@@H]1COCC[C@@H]1N[C@@H]1CC[C@@](C(=O)N2CCc3ncc(C(F)(F)F)cc3C2)(C(C)C)C1
not listed: [2]
inactive: all other assays above

Cc1c(Cl)cccc1[N+](=O)[O-]
not listed: [2]
inactive: all other assays above

CCCCCCCCOCCCN
inactive: [1] | [2] | [7] | [6] | [10]
active: [5] 54.5 µM

c1ccc(CN(Cc2ccccc2)Cc2ccccc2)cc1
inactive: [1] | [2] | [7] | [6] | [10]

O=C(c1ccc(Cl)cc1)c1ccc(Cl)cc1
not listed: [2] | [10]
inactive: all other assays above

NC(=O)c1cc[n+](CC2=C(C(=O)[O-])N3C(=O)[C@@H](NC(=O)Cc4cccs4)[C@H]3SC2)cc1
not listed: [2] | [9]
inactive: all other assays above

C/C=C1\[C@H]2C=C(C)C[C@]1(N)c1ccc(=O)[nH]c1C2
not listed: [2]
inactive: all other assays above

Clc1ccccc1-c1nc(-c2ccncc2)no1
active: [9] 1.68 µM
not listed: [2]
inactive: all other assays above

COc1cccc([C@H](O)C2CCN(CCc3ccc(F)cc3)CC2)c1OC
inactive: [1] | [2] | [8] | [4] | [6] | [10]
